In the supplement of paper PMC12636033:
± gives the standard deviation of the averaged measurements. Whole data set: some 33,000 sequences, median “E-score (rank enrichment, -0.5 to 0.5)” near -0.0075, cut for the highest 2% near 0.23. Many of the other results were omitted from the sample, so the highest values are more common in it than they were.

The sequences below were run on WT Max(13-93) synthetic (M65Nle) (assay: PBM 8-mer E-score (E-score (rank enrichment, -0.5 to 0.5)); higher = stronger preferential binding).
Experimental: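 Protein binding microarray (universal PBM chip covering all 10-mers in fixed probe flanks) with chemically synthesized human Max(13-93) bHLH-LZ analogs (not full-length Max) bearing noncanonical residues (hArg, Tha, Aib, Nle at 65) and aromatic Cys staples. Read-out per 8-mer (and its reverse complement): E-score (rank-based enrichment, -0.5 to 0.5) and Z-score of median probe intensity.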

Sequence	PBM 8-mer E-score
AAACACAC	0.132 ± 0.011
ATAATACC	0.203 ± 0.026
ATGATAAC	0.206 ± 0.023
GCGCTACA	-0.115 ± 0.006
CACACGTC	0.0446 ± 0.022
ATGAAAAA	0.158 ± 0.13
AATCATGT	0.235 ± 0.066
GAGCATAA	0.0772 ± 0.044
CATACACA	0.228 ± 0.099
ATCACGCA	0.0746 ± 0.08
ATCAAGCA	0.113 ± 0.0099
ACCAGAAA	0.0691 ± 0.0064
AATATGTA	0.138 ± 0.069
AAGTGTCT	-0.104 ± 0.07
CCCAATGA	0.0385 ± 0.031
CCGAAACC	-0.199 ± 0.026
GCTCTGAC	-0.2596 ± 0.00028
TGCCGGAA	-0.154 ± 0.028
ACTTGGTC	0.0597 ± 0.089
CAGCACCA	-0.0907 ± 0.0017
ACACGTGT	0.487 ± 0.002
ACCACCTC	0.0118 ± 0.00067

Sequence	PBM 8-mer E-score
AAGATATC	0.0756 ± 0.073
ATATGGTC	0.164 ± 0.09
GATAAAGC	0.179 ± 0.094
AAAATATG	0.21 ± 0.0022
AACATGCT	0.242 ± 0.035
CCTTTCAC	0.0141 ± 0.092
AACATGGT	0.052 ± 0.061
ACATGCGG	0.14 ± 0.056
GTCATAAC	0.0805 ± 0.074
ATCACGCC	0.0823 ± 0.14
CCCCCGTC	-0.0979 ± 0.09
CGTTCATC	0.0464 ± 0.14
CTAGCGCC	-0.283 ± 0.024
ATGTGGAC	0.238 ± 0.018
CGCACGCG	0.167 ± 0.051
TAGTCCCA	-0.054 ± 0.018
ACGTGTAT	0.4013 ± 0.0019
GTATTATA	0.251 ± 0.046
AATAGGCA	0.118 ± 0.0074
AAAACAAT	0.259 ± 0.0082
CGTATTTA	0.285 ± 0.056
AATACAAG	0.148 ± 0.0056

Sequence	PBM 8-mer E-score
AATTGGCA	0.139 ± 0.04
CATAACAC	0.236 ± 0.016
ACATGCAG	0.126 ± 0.044
TACGTGAA	0.0446 ± 0.099
ACGCACGT	0.314 ± 0.041
CCTGCCGC	-0.2994 ± 0.0014
ATTACATG	0.223 ± 0.061
ACTAGTAT	0.184 ± 0.02
AGGTGTTC	0.0938 ± 0.013
CAGACACG	-0.0764 ± 0.14
AAAATAGG	0.031 ± 0.16
CGTATACC	-0.109 ± 0.063
CACATGGG	0.276 ± 0.0049
CCCGTGCG	0.00827 ± 0.054
GCCGAAAA	0.0297 ± 0.015
CTTTAAGA	0.0629 ± 0.086
CCGAATCG	-0.0138 ± 0.033
CTAATCCC	0.144 ± 0.024
GTTTGAAA	0.277 ± 0.019
ATAGCTAA	-0.104 ± 0.047
GATATCCC	-0.108 ± 0.023
TATGTTGA	0.233 ± 0.0055

Sequence	PBM 8-mer E-score
TCGCATCA	0.046 ± 0.015
AAGTGATG	0.0833 ± 0.02
ACGTGTCT	0.363 ± 0.00056
GCAATGTA	0.0841 ± 0.011
AAGTCCGC	-0.204 ± 0.041
CATTATAA	0.107 ± 0.051
ACGTGGAG	0.338 ± 0.049
CACACGCA	0.174 ± 0.028
ATTCAACC	-0.0085 ± 0.021
AACAACAA	0.222 ± 0.06
ATCAACAT	0.24 ± 0.013
CCACGCGC	0.152 ± 0.035
CCACGTTA	0.3 ± 0.019
CCGTGCAG	-0.0417 ± 0.026
AATACAAA	0.288 ± 0.024
ACGTCCCC	0.0319 ± 0.084
ACAATGCC	0.0109 ± 0.11
TCACGTGA	0.444 ± 0.018
ATATTAAA	0.24 ± 0.03
AATGACAC	0.239 ± 0.013
TAACATAA	0.244 ± 0.0065
CCGTGTCC	-0.00903 ± 0.072

Sequence	PBM 8-mer E-score
ACTATATC	0.21 ± 0.015
GAGAGGTA	-0.0899 ± 0.13
CTCAAACA	0.117 ± 0.014
CAAGGCCA	0.0607 ± 0.0078
CCTGTGCG	-0.0525 ± 0.063
CCCCTCCG	0.044 ± 0.086
CTCGTTCC	-0.0941 ± 0.0052
ATATAAAG	0.138 ± 0.006
CAGTACAC	0.0197 ± 0.13
CGTGCCGC	0.0425 ± 0.15
CGCCAACC	-0.101 ± 0.11
CCCATTAA	0.0514 ± 0.069
GCATGTGA	0.314 ± 0.013
ACAACGTA	0.024 ± 0.002
AATGACTG	0.102 ± 0.018
GCGTGCAC	0.215 ± 0.033
ACAATGTC	0.108 ± 0.095
ACCTCCCA	0.00978 ± 0.14
GATGACAA	0.147 ± 0.014
ACACGTAT	0.192 ± 0.027
CACACGAG	0.105 ± 0.0042
CACATGCA	0.305 ± 0.031
